PubChem BioAssay (Tox21)
Inconclusive results are not listed. Calls of active or inactive are those of the source. The call rests on the fitted dose curve.

What follows are molecules tested against Acetylcholinesterase (Homo sapiens) (UniProt P22303) (assay: Acetylcholinesterase (AChE) small molecule antagonists: colormetric cell-based qHTS assay (AID 1347395; further: nearly all actives have a fitted effect of over 30% in size)). Details: SH-SY5Y cells AChE activity, colorimetric (Ellman); series mostly up to 115 µM; activity, negative = inhibition: at the top concentration.
Outline: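 In this cell-based qHTS, attached SH-SY5Y cells were treated with test chemicals for 30 min, after which acetylthiocholine hydrolysis was followed by DTNB colour development over 90 min at 37 C.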
On the % scale 0 is the no-effect control and ±100 the full control effect; potency means the concentration at half of the fitted maximal effect.

Sequence of Acetylcholinesterase (Homo sapiens) (P22303 whole entry, looked up): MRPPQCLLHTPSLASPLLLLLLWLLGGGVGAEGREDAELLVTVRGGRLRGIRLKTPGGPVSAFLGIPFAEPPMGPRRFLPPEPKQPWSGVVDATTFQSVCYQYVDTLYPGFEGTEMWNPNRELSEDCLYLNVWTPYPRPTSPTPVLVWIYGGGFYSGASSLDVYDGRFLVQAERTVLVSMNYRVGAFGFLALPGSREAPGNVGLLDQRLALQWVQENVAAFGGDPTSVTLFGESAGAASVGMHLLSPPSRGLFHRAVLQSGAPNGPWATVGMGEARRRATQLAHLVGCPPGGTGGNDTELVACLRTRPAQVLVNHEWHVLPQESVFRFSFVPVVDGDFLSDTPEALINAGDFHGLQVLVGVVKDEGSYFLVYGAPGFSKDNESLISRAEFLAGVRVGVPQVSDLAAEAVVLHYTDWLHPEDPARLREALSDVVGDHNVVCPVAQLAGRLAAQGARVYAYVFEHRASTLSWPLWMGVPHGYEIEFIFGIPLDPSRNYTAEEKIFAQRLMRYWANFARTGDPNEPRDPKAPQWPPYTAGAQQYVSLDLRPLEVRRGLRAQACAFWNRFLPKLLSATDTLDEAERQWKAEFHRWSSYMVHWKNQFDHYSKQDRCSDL

Row | SMILES | activity, negative = inhibition | Potency
1 | CCC(=O)OC/C=C(\C)CCC=C(C)C | -1.26% (inactive) | 
2 | COC(=O)CC(C)=O | -1.02% (inactive) | 
3 | CCOC(=O)CS | 5.64% (inactive) | 
4 | O=C(O)c1c(Cl)cccc1Cl | 0.307% (inactive) | 
5 | Cc1ccccc1N=Nc1ccc(N=Nc2c(O)ccc3ccccc23)c(C)c1 | 3.77% [at 52.9 µM] (inactive) | 
6 | CNC(C)=O | 3.45% (inactive) | 
7 | CNC(=O)C(c1ccccc1)c1ccccc1 | 2.73% (inactive) | 
8 | CC(=O)c1ccccc1N | 3.65% (inactive) | 
9 | CCCCCCCOC(=O)c1ccccc1C(=O)OCCCCCCC | -5.77% (inactive) | 
10 | CCCCCCCCC(=O)Cl | 1.26% (inactive) | 
11 | CCCCCCOc1ccc(N)cc1 | -2.71% (inactive) | 
12 | CN1CCN(CC(=O)N2c3ccccc3C(=O)Nc3cccnc32)CC1 | 0.44% [at 10.5 µM] (inactive) | 
13 | COCCOCCOCCOCCOC | 1.45% (inactive) | 
14 | CC(COc1ccccc1)NC(C)C(O)c1ccc(O)cc1 (stereo not given) | -0.132% [at 52.9 µM] (inactive) | 
15 | Nc1ccc(NCCO)c([N+](=O)[O-])c1 |  | 35.6 µM (active)
16 | [K+] | 6.54% (inactive) | 
17 | O=C1CCCN1C1CCCCC1 | -2.01% (inactive) | 
18 | CC(C)(C)c1ccc(OCC2CO2)cc1 (stereo not given) | -0.145% (inactive) | 
19 | O=C1N(c2ccccc2)c2ccccc2C1(Cc1ccncc1)Cc1ccncc1 | -9.25% [at 52.9 µM] (inactive) | 
20 | COC(=O)c1cc(C(=O)OC)cc(S(=O)(=O)O)c1 | -2.54% (inactive) | 

Row | SMILES | activity, negative = inhibition | Potency
21 | Nc1nc(Cl)nc2c1ncn2[C@@H]1O[C@H](CO)[C@@H](O)[C@@H]1F | -0.589% [at 52.9 µM] (inactive) | 
22 | O=C(O)[C@@H]1[C@H]2C[C@H]3c4[nH]c5ccccc5c4CCN3C[C@@H]2CC[C@@H]1O | -4.44% [at 52.9 µM] (inactive) | 
23 | N#CC1(N)CCCCC1 | 2.66% (inactive) | 
24 | COCCO | 1.29% (inactive) | 
25 | COc1ccc(-c2ccc3cc(C(=O)O)ccc3c2)cc1C12CC3CC(CC(C3)C1)C2 | 0.0881% [at 52.9 µM] (inactive) | 
26 | CC(C)(O)c1ccc(CNC(=O)c2cccnc2Oc2ccc(F)cc2)cc1 | -0.279% (inactive) | 
27 | O=C(Nc1ccc([N+](=O)[O-])cc1)Nc1ccc([N+](=O)[O-])cc1 | -0.0881% [at 52.9 µM] (inactive) | 
28 | C/C=C/C=C/C=O | 1.45% (inactive) | 
29 | C=CC(=O)OCCn1c(=O)n(CCOC(=O)C=C)c(=O)n(CCOC(=O)C=C)c1=O | -2.36% (inactive) | 
30 | CCC(=O)CC | 0.577% (inactive) | 
31 | CCCCC | 2.46% (inactive) | 
32 | Cc1oc2c(NC(=O)c3c(Cl)cccc3Cl)cccc2c1C(C)(C)O | -3.06% (inactive) | 
33 | Clc1ccc2n[nH]nc2c1 | 0.374% (inactive) | 
34 | CCCCOC(=O)CCCCCCCC(=O)OCCCC | 0.105% (inactive) | 
35 | CCCCCCCCCCCCCCCC(=O)OC/C=C(C)/C=C/C=C(C)/C=C/C1=C(C)CCCC1(C)C | 0.707% (inactive) | 
36 | CCCCCOc1ccccc1/C(=C\SC)n1ccnc1 | 4.76% [at 52.9 µM] (inactive) | 
37 | Nc1ccc2ccccc2c1S(=O)(=O)O | -0.387% (inactive) | 
38 | Nc1c(Br)cc([N+](=O)[O-])cc1Br | 2.48% (inactive) | 
39 | Cc1ccc(C(C)NC(=O)[C@@H](NC(=O)OC(C)C)C(C)C)cc1 (stereo not given in full) | -0.0275% (inactive) | 
40 | C=CC(C)(O)CCCC(C)CCCC(C)CCCC(C)C (stereo not given) | -1.66% (inactive) | 
